Source: PubChem BioAssay (NCATS)
Unmarked numbers belong to inactive results. Results filed as inconclusive are left out. Active and inactive are the calls of the source. Unless noted, calls come from the whole dose curve; as a rule, active = well fitted curve in either direction with a large enough effect (not every such curve was filed as active); inconclusive = small, poorly fitted or top-dose-only effect, or another doubt; inactive = flat fitted curve, though single readings scatter.

Key:
[1] = AP1 Signaling Pathway (AID 357); conditions: ME-180 AP-1-bla reporter, EGF-induced, beta-lactamase ratio, 5 h; at 7.69 µM (top of the series) unless noted;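 note: ME-180 reporter cells stimulated with EGF at its EC50 level; % is set by controls: 0 for no effect and ±100 for the full control effect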
Method in brief: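 Beta-lactamase reporter under AP-1 response element, ME-180 background. Stimulus: EC50 EGF. Compound exposure 5 h, 37 °C. Detection: CCF4, 2.5 h RT, 460/530 nm. Values: AC50 from titration.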

[2] = molecular target: Cytochrome P450 1A2 (Homo sapiens) (UniProt P05177); experiment: p450-cyp1a2 (AID 410; calls by dose curve; note: potency is the fitted concentration of half-maximal effect;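 for activity change, negative = inhibition: -100% = full effect of reference inhibitor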)
Method in brief: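 Inhibition was calculated relative to 57 uM furafylline (full inhibition). The reaction used human CYP1A2 at 20nM with Luciferin-ME at its Km, 100uM, driven by an NADPH-regenerating system for 60 min at room temperature.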

[3] = NFAT Signaling Pathway (AID 444); conditions: Jurkat NFAT-bla M1, carbachol, beta-lactamase ratio, 5 h; at 7.69 µM (top of the series) unless noted;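 note: carbachol stimulus at about its EC50 of 1 µM final; % is set by controls: 0 for no effect and ±100 for the full control effect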
Method in brief: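 Read-out: CCF4 FRET ratio (460 nm/530 nm) after 1 h RT dye loading, used for %activity and AC50 from titration series. Cells: Jurkat NFAT-β-lactamase/M1 line, treated with compound plus 1 uM carbachol for 5 h, 37 °C.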

[4] = Stat Signaling Pathway (AID 446); conditions: ME-180 SIE beta-lactamase reporter, IL-6 stimulated, 5 h; at 7.69 µM (top of the series) unless noted;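 note: ME-180 cervical cancer cells given 40 pM IL-6 alongside compound; SIE-controlled beta-lactamase reporter measured as 460/530 nm FRET emission ratio; % is set by controls: 0 for no effect and ±100 for the full control effect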
Method in brief: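 Screening format detects activators and inhibitors alike: ME-180 SIE-bla cells stimulated at 40 pM IL-6 for 5 hrs with compound, then dual-emission beta-lactamase read at 405 nm excitation.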

[5] = molecular target: Glucocorticoid receptor (Homo sapiens) (UniProt P04150); experiment: GR-GFP Redistribution (AID 450;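 active = compounds whose dose series gives a full or clear partial fitted curve of increased nuclear translocation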; note: potency is the fitted concentration of half-maximal effect); conditions: U2OS GR-GFP nuclear translocation, laser cytometry, 2 h
[6] = molecular target: Glucocorticoid receptor (Homo sapiens) (UniProt P04150); experiment: GR-EFC Redistribution (AID 451; calls by dose curve; note: potency is the fitted concentration of half-maximal effect); conditions: CHO-K1 GR-EFC translocation, beta-gal luminescence, 2 h
Method in brief: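 Translocation of GR-ED fusion to nuclear EA restores b-gal, read by luminescence after 1 h room-temperature detection. Engineered CHO-K1 biosensor cells, 1,000/well, exposed 2 h at 37 C to titrations up to 46 uM final.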

[7] = molecular target: Mitogen-activated protein kinase 10 (Mus musculus) (UniProt Q61831); experiment: JNK3 AlphaScreen Assay (AID 530);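 note: kinase came from lysate of stimulated human HepG2 cells; signal reports phosphorylation of biotinylated GST-cJun 1-79 at Ser73 with 10 µM ATP; % is set by controls: 0 for no effect and ±100 for the full control effect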
Method in brief: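 Room-temperature AlphaScreen kinase assay; pre-activated HepG2 lysate as JNK3 source, biotin-GST-cJun(1-79) substrate, 10 uM ATP, compound 15 min preincubation.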

[8] = molecular target: 3',5'-cyclic-AMP phosphodiesterase 4B (Homo sapiens) (UniProt Q07343); experiment: qHTS Assay for Inhibitors of PDE-IV (AID 607; active = well fitted activation curve with a large enough effect in the main read-out, with a control signal flat, not every such curve was filed as active; note: % of control where 0% means no effect)
Method in brief: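 The readout is membrane depolarisation from a cAMP-sensing CNG channel, detected with a potential dye at ex 535/em 590. Cells were HEK293-derived (endogenous PDE-IV) at 1000 cells/well, titrated up to 22.9 uM final.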

[9] = molecular target: Cytochrome P450 2D6 (Homo sapiens) (UniProt P10635); experiment: qHTS Assay for Inhibitors and Substrates of Cytochrome P450 2D6 (AID 891; active = well fitted curve in the direction sought with a large enough effect; an effect the other way counts as inactive or inconclusive; note: nearly all actives have a fitted effect of over 60% in size; note: potency is the fitted concentration of half-maximal effect)
Method in brief: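 Human CYP2D6 (5 nM) with 30 uM Luciferin-ME EGE (at Km) in 100 mM KPO4, compound preincubated 10 min, then NADPH regeneration system for 60 min at room temperature. Luciferin read by luminescence; normalized to 1.43 uM quinidine.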

[10] = molecular target: Cytochrome P450 2C19 (Homo sapiens) (UniProt P33261); experiment: qHTS Assay for Inhibitors and Substrates of Cytochrome P450 2C19 (AID 899; active = well fitted curve in the direction sought with a large enough effect; an effect the other way counts as inactive or inconclusive; note: nearly all actives have a fitted effect of over 60% in size; note: potency is the fitted concentration of half-maximal effect)
Method in brief: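 5nM enzyme + 10uM Luciferin-H EGE (=KM), 50mM KPO4; cpd pin-transferred, 10 min 37C; NADPH regen, 60 min 37C; stopped w/ luciferin detection reagent, 20 min; luminescence. Normalized to 57uM ketoconazole (AC100).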

[11] = molecular target: Cytochrome P450 3A4 (Homo sapiens) (UniProt P08684); experiment: qHTS Assay for Activators of Cytochrome P450 3A4 (AID 885; active = well fitted curve in the direction sought with a large enough effect; an effect the other way counts as inactive or inconclusive; note: nearly all actives have a fitted effect of over 65% in size)
Method in brief: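 Steps: enzyme/substrate mix dispensed; compound added, 10 min RT; NADPH regeneration solution added, 60 min RT; luciferin detection buffer stops reaction; 20 min later luminescence measured.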

[12] = molecular target: Guanine nucleotide-binding protein G(i) subunit alpha-1 (Homo sapiens) (UniProt P63096); experiment: qHTS Assay for Inhibitors of RGS12 GoLoco Motif Activity (Green Fluorophore) (AID 879; active = well fitted curve in the direction sought with a large enough effect; an effect the other way counts as inactive or inconclusive;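 note: 0% = labeled peptide with Gαi1 and full inhibition = labeled peptide alone without protein; negative values mean loss of peptide binding seen as reduced polarization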)
Method in brief: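 Fluorescence polarization assay: 50 nM Gαi1 with 10 nM FITC-labeled RGS12 GoLoco peptide in 10 mM Tris pH 7.5, 150 mM NaCl, 0.1 mM GDP, 0.05% NP40, 10 min at room temperature with compound.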

[13] = molecular target: Muscarinic acetylcholine receptor M1 (Rattus norvegicus) (UniProt P08482); experiment: qHTS Assay for Antagonists of Acetylcholine Muscarinic M1 Receptor: Measurement of IP-One Response (AID 944; active = well fitted curve in the direction sought with a large enough effect; an effect the other way counts as inactive or inconclusive; note: nearly all actives have a fitted effect of over 75% in size)
Method in brief: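 Steps: plate transfected CHO-M1 cells overnight; add test compound, 10 min; add carbachol (200 nM, EC80) in stimulation buffer with LiCl; incubate 30 min; add labelled IP1 tracer and anti-IP1 antibody in lysis buffer; read HTRF after 10 min.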

[14] = molecular target: Pyruvate kinase PKM (Homo sapiens) (UniProt P14618); experiment: qHTS Assay for Activators of Human Muscle Pyruvate Kinase (AID 954; active = well fitted curve in the direction sought with a large enough effect, not every such curve was filed as active;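 note: 0% = uninhibited enzyme and -100% = no enzyme or full thiadiazolimine inhibition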)
Method in brief: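 Reaction: 0.1 nM purified PKM2 with 0.5 mM phosphoenolpyruvate and 0.1 mM ADP, room temperature, 1 h. Readout: luciferase-based ATP luminescence after stop reagent. Activators judged against a 0.3 nM enzyme column.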

[15] = molecular target: Alpha-galactosidase A (Homo sapiens) (UniProt P06280); experiment: Counterscreen for Glucocerebrosidase Inhibitors: qHTS Assay for Human alpha-Galactosidase at pH 4.5 (AID 992; active = well fitted curve in the direction sought with a large enough effect; an effect the other way counts as inactive or inconclusive; note: 0% is about no effect)
Method in brief: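 Concentration-response curves (0.7 nM to 77 uM final) were modeled with the Hill equation to give AC50. Reactions: 2 nM enzyme, 80 uM fluorogenic alpha-galactoside, pH 4.5 citric acid buffer, 20 min, room temperature.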

[16] = molecular target: Muscarinic acetylcholine receptor M1 (Rattus norvegicus) (UniProt P08482); experiment: qHTS Assay for Antagonists of Acetylcholine Muscarinic M1 Receptor: Kinetic Measurement of Intracellular Calcium Response (AID 943; active = well fitted curve in the direction sought with a large enough effect; an effect the other way counts as inactive or inconclusive;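 note: Fluo-4 calcium signal as peak divided by basal fluorescence over 4 min; nearly all actives have a fitted effect of over 75% in size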)
Method in brief: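 Intracellular calcium flux, recorded with Fluo-4 in a kinetic plate reader, served as signal; the response to carbachol at EC80 (100 nM final) was taken as maximal over minimal fluorescence after a 10 min compound pre-incubation in rat M1-CHO cells.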

Chain of Cytochrome P450 1A2 (Homo sapiens) (P05177 whole entry, looked up): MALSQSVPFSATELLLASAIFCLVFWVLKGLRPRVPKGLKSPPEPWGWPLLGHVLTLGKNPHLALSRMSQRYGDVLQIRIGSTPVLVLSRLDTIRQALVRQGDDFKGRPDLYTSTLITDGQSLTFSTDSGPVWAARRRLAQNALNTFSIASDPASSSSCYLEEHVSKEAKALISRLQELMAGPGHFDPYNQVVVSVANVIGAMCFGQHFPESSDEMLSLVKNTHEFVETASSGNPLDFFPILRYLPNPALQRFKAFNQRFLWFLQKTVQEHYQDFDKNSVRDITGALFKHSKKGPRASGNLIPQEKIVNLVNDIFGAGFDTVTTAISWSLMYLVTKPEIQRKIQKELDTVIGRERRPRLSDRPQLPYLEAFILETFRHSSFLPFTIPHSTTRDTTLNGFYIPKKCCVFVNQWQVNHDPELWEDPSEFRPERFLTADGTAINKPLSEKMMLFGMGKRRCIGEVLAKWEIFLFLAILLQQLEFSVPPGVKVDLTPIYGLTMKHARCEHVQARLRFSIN
Chain of Glucocorticoid receptor (Homo sapiens) (P04150 whole entry, looked up, the tested form may be a part): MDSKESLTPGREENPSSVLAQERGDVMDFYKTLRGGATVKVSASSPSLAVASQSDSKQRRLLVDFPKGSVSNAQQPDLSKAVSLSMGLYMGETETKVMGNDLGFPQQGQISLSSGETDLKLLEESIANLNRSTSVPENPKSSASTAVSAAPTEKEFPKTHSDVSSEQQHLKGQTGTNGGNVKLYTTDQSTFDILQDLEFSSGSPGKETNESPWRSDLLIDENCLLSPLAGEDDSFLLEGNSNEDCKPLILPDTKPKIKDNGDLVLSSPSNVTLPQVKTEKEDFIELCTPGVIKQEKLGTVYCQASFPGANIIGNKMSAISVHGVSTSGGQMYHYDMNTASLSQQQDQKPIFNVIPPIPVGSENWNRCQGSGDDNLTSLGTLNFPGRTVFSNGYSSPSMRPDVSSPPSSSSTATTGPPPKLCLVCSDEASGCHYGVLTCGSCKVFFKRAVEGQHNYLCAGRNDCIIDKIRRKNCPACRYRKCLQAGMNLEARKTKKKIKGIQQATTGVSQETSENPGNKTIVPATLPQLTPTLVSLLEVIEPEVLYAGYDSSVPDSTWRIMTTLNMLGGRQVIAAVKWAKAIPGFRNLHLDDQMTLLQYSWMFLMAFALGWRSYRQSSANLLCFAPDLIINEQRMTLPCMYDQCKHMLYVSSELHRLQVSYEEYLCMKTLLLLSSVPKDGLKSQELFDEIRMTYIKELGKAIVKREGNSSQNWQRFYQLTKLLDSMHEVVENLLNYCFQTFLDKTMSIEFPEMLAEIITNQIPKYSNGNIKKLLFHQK
Chain of Cytochrome P450 2D6 (Homo sapiens) (P10635 whole entry, looked up): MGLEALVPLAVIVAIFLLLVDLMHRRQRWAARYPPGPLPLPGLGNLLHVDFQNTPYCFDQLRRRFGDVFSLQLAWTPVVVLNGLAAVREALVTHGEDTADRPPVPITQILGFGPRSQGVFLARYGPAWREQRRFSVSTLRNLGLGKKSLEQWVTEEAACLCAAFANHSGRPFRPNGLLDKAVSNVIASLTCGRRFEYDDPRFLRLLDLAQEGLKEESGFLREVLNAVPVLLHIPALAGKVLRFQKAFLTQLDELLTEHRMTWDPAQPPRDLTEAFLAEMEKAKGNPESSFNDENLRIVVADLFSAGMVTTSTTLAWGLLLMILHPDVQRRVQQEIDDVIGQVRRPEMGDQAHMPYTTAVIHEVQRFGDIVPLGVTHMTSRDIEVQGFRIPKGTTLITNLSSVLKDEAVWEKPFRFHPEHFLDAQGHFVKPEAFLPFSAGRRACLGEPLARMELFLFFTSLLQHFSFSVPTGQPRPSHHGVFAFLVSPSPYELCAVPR
Chain of Cytochrome P450 2C19 (Homo sapiens) (P33261 whole entry, looked up): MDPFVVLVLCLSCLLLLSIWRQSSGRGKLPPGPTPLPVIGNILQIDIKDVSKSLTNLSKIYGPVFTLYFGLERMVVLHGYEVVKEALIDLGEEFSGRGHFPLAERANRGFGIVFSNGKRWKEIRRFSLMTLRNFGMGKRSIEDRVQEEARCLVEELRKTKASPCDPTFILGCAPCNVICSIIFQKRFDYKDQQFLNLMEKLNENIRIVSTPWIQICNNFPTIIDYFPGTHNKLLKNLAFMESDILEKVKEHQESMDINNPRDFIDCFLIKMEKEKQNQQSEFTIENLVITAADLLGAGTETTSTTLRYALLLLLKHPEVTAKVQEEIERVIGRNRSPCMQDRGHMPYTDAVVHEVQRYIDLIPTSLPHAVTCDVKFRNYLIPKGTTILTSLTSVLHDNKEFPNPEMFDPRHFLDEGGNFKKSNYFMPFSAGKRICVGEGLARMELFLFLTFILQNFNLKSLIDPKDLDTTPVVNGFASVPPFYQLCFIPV
Chain of Muscarinic acetylcholine receptor M1 (Rattus norvegicus) (P08482 whole entry, looked up): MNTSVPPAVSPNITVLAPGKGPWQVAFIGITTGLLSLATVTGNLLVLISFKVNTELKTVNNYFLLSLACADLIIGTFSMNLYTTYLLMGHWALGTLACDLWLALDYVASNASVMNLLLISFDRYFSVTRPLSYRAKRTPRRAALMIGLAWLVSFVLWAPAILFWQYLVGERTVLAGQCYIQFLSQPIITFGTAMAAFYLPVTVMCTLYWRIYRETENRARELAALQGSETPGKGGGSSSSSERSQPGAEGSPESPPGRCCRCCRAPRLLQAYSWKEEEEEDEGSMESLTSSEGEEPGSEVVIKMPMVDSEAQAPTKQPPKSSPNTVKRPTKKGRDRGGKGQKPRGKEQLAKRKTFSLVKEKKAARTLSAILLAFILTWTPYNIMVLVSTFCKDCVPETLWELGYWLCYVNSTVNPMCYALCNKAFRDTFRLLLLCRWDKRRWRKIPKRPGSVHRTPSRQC
Chain of Cytochrome P450 3A4 (Homo sapiens) (P08684 whole entry, looked up): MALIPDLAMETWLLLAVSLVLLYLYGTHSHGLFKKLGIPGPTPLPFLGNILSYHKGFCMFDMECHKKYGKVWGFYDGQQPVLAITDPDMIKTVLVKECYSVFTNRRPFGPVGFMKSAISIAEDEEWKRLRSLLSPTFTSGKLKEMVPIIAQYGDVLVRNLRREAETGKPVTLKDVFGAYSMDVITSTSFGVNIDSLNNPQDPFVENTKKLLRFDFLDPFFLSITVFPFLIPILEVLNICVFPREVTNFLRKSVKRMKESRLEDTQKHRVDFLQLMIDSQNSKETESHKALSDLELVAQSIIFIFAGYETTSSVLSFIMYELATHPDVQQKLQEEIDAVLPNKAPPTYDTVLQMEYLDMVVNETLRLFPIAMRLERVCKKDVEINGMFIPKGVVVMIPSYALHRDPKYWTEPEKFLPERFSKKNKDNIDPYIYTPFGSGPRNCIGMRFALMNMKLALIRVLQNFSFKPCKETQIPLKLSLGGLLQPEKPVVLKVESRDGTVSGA
Chain of 3',5'-cyclic-AMP phosphodiesterase 4B (Homo sapiens) (Q07343 whole entry, looked up): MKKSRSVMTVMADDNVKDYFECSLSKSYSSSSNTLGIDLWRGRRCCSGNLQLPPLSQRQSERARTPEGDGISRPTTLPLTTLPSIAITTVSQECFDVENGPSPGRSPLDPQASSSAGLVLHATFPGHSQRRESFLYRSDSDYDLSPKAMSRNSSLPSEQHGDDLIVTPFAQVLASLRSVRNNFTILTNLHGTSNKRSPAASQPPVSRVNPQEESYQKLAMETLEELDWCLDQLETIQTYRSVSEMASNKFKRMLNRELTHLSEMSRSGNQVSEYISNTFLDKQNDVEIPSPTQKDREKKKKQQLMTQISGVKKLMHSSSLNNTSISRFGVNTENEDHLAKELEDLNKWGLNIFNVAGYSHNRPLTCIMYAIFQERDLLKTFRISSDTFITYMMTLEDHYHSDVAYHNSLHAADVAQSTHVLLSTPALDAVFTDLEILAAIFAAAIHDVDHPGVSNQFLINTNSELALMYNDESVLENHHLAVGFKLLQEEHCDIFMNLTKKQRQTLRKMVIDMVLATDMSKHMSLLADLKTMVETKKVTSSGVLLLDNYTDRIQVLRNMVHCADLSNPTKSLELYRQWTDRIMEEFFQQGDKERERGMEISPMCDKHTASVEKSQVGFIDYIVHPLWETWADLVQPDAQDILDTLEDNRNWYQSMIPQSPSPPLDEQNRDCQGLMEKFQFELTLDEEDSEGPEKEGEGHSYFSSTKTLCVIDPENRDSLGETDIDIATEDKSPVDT
Chain of Pyruvate kinase PKM (Homo sapiens) (P14618 whole entry, looked up): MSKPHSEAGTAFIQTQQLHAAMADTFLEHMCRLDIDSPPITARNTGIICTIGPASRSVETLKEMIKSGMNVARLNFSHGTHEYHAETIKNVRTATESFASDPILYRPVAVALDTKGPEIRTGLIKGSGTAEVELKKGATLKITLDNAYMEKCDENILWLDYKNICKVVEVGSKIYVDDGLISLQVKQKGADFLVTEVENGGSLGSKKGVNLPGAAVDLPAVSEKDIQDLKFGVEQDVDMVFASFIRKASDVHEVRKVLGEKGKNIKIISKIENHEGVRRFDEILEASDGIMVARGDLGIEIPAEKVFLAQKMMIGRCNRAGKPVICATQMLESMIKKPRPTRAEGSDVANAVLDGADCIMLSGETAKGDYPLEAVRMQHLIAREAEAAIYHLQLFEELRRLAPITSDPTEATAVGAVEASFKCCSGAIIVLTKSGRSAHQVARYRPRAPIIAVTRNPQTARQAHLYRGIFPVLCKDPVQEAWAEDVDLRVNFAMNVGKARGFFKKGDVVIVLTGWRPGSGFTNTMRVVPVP
Chain of Guanine nucleotide-binding protein G(i) subunit alpha-1 (Homo sapiens) (P63096 whole entry, looked up): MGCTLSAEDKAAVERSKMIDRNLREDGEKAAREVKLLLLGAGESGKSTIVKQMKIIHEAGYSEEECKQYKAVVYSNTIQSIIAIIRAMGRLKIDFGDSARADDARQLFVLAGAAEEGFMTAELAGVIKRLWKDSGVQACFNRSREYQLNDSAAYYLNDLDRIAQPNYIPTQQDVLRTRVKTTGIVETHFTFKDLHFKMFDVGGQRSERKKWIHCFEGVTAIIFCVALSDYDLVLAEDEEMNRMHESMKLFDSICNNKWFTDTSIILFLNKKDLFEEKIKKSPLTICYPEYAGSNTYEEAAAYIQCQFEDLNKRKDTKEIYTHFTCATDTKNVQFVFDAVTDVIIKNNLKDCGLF

| Compound | activity change, negative = inhibition [1] | Potency [2] | activity change, negative = inhibition [3] | activity, negative = inhibition [4] | Potency [5] | Potency [6] | Potency [7] | Potency [8] | Potency [9] | Potency [10] | activity change, negative = inhibition [2] | Potency [11] | outcome [12] | Potency [13] | outcome [14] | outcome [15] | Potency [16] |
| --- | --- | --- | --- | --- | --- | --- | --- | --- | --- | --- | --- | --- | --- | --- | --- | --- | --- |
| N[C@H](Cc1ccc(O)c(I)c1)C(=O)O | 6.16% [at 38 µM] | inactive | 8.86% [at 38 µM] | -3.36% [at 38 µM] | > 46 µM | > 46 µM | inactive | inactive | inactive | inactive | – | – | – | – | – | – | – |
| O=C(O)C1CC2(C1)CC(C(=O)O)C2 (configuration not stated) | 1.62% | – | 10.7% | 12.7% | > 46 µM | > 9.22 µM | inactive | inactive | – | inactive | -6.3% [at 2.29 µM] | – | – | – | – | – | – |
| O=C(Oc1ccc2c(c1)CN(Cc1ccccc1)CO2)c1ccccc1 | 10.8% | – | 13.3% | 2.87% | > 46 µM | > 9.22 µM | inactive | inactive | 0.501 µM (active) | – | -14.3% [at 2.29 µM] | inactive | – | – | – | – | – |
| Nc1ccccc1SCc1csc(-c2ccc(Cl)cc2)n1 | -17.2% | 0.631 µM (active) | -25.4% | -11.2% | > 46 µM | > 9.22 µM | inactive | inactive | – | 0.501 µM (active) | – | inactive | – | – | – | – | – |
| c1ccc(C[C@@H](Nc2cccnc2)c2ccccc2)cc1 | 5.71% | 0.2 µM (active) | -11.2% | -4.39% | > 46 µM | > 9.22 µM | inactive | inactive | – | – | – | – | – | – | – | – | – |
| COc1cc(OC)cc([C@H](CNc2ncnc3c2ncn3[C@@H]2O[C@@H](CO)[C@H](O)[C@@H]2O)c2ccccc2C)c1 | -6.78% [at 38 µM] | inactive | 19.3% [at 38 µM] | 3.32% [at 38 µM] | > 46 µM | > 46 µM | inactive | inactive | – | inactive | – | – | – | – | – | – | – |
| Nc1nc(Cl)nc2c1ncn2[C@@H]1O[C@@H](CO)[C@@H](O)[C@H]1O | -7.62% [at 38 µM] | inactive | 2.55% [at 38 µM] | 7.39% [at 38 µM] | > 46 µM | > 46 µM | inactive | – | – | – | – | – | inactive | inactive | inactive | inactive | – |
| CC[N+](C)(CC)CCN1C(=O)c2ccccc2S1(=O)=O | 7.73% | inactive | 6.78% | -3.07% | > 46 µM | > 9.22 µM | inactive | inactive | – | inactive | – | – | – | – | – | – | – |
| Cc1ccc([C@@H](O)c2cnc(C)n2Cc2ccccc2)cc1 | -7.71% | inactive | -10.9% | -4.84% | > 46 µM | > 9.22 µM | inactive | inactive | 0.631 µM (active) | 1.26 µM (active) | – | inactive | – | – | – | – | – |
| N#C[C@@H](N=Nc1ccccc1C(=O)O)C(N)=O | 9.26% | inactive | -8.71% | -29.4% | > 46 µM | > 9.22 µM | inactive | inactive | – | inactive | – | – | – | – | – | – | – |
| O=C(O)CCCCCC[C@@H]1C(=O)NC(=O)N1CC[C@@H](O)C1CCCCC1 | -8.86% [at 38 µM] | inactive | -9.7% [at 38 µM] | 3.65% [at 38 µM] | > 46 µM | > 46 µM | inactive | inactive | inactive | inactive | – | – | – | – | – | – | – |
| C[N+]1(CCC(=O)c2ccco2)CC2CCC(CC2)C1 (configuration not stated) | 6.86% | inactive | 7.5% | 1.18% | > 46 µM | > 9.22 µM | inactive | inactive | inactive | – | – | – | – | – | – | – | – |
| N#CCCn1c(=O)c(CCc2ccccc2)nc2cnc(Oc3ccccc3)nc21 | -21% | 12.6 µM (active) | -2.26% | -14.5% | > 9.22 µM | > 46 µM | inactive | inactive | – | – | – | inactive | – | – | – | – | – |
| CN(CCc1ccccn1)c1ccc2c(c1)Cc1ccccc1-2 | -10.1% | 0.631 µM (active) | -13.8% | 7.42% | > 46 µM | > 9.22 µM | inactive | inactive | 3.16 µM (active) | 0.794 µM (active) | – | inactive | – | – | – | – | – |
| CCCCC[C@@H](O)[C@@H]1C(=O)O[C@@H](C)[C@@H](O)\C=C/C=C\C=C/C=C\C=C(\C)[C@H](O)C[C@H](O)C[C@H](O)C[C@H](O)C[C@H](O)C[C@H](O)C[C@@H]1O | -1.52% | – | -11.4% | 11% | > 46 µM | > 9.22 µM | inactive | inactive | inactive | – | 3.3% [at 2.29 µM] | – | – | – | – | – | – |
| CCCC[C@]1(C2CCCC2)Cc2cc(OCC(=O)O)c(Cl)c(Cl)c2C1=O | -1.05% [at 38 µM] | inactive | -21.4% [at 38 µM] | -1.69% [at 38 µM] | > 46 µM | > 46 µM | inactive | – | – | – | – | inactive | inactive | inactive | inactive | inactive | inactive |
